Measured values taken from PubChem BioAssay AID1159580 (chemical genetic matrix, 2015).
“And” between values parts separate entries of the source, which are not always exact repeats. Equal values may be shown once. Among all 5,500 compounds or so, about 2,000 (36%) were called active. Another 18% or so got no clear call; they are omitted. Rule as the data show it: active = normalized growth mostly below about 0.91 (no sharp cut-off); inconclusive = no clear call, values can overlap the other calls; inactive = mostly above about 0.92. Some of the results follow.

Assay: chemical genetic growth profiling, strain panel (AID 1159580);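 also: tested at 20 µM; growth read once vehicle control cultures reached saturation at 30 °C; 1 = growth at the plate median or of vehicle wells; lower values mean less growth of the strain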
Conditions: S. cerevisiae deletion strains, growth OD

Measured: normalized growth

Cc1cc(=O)[nH]c(=S)[nH]1
inactive: locus YAL013W, strain DEP1, active compounds read low 1.01 | locus YAL021C, strain ccr4, active compounds read low 0.956 | locus YAL026C, strain drs2, active compounds read low 0.974 | locus YAL030W, strain snc1, active compounds read low 0.98 | locus YBL061C, strain skt5, active compounds read low 0.987 | locus YBR009C, strain hhf1, active compounds read low 0.954 | locus YBR021W, strain FUR4, active compounds read low 0.986 | locus YBR023C, strain chs3, active compounds read low 0.977 | locus YBR171W, strain sec66, active compounds read low 0.987 | locus YBR229C, strain ROT2, active compounds read low 1.01 | locus YBR231C, strain swc5, active compounds read low 0.989 | locus YBR279W, strain paf1, active compounds read low 0.973 | locus YCL011C, strain gbp2, active compounds read low 0.964 | locus YCL016C, strain dcc1, active compounds read low 0.96 | locus YCL029C, strain bik1, active compounds read low 1.02 | locus YCL061C, strain MRC1, active compounds read low 0.926 | locus YCL069W, strain vba3, active compounds read low 0.97 | locus YCR088W, strain abp1, active compounds read low 0.978 | locus YDL005C, strain med2, active compounds read low 0.97 | locus YDL035C, strain GPR1, active compounds read low 0.993 | locus YDL040C, strain nat1, active compounds read low 0.977 | locus YDL074C, strain BRE1, active compounds read low 1.03 | locus YDL101C, strain DUN1, active compounds read low 1.03 | locus YDL134C, strain PPH21, active compounds read low 1 | locus YDL185W, strain tfp1, active compounds read low 1.02 | locus YDL192W, strain arf1, active compounds read low 1 | locus YDR001C, strain nth1, active compounds read low 0.972 | locus YDR069C, strain doa4, active compounds read low 0.982 | locus YDR101C, strain arx1, active compounds read low 0.998 | locus YDR137W, strain rgp1, active compounds read low 0.958 | locus YDR150W, strain NUM1, active compounds read low 1.01 | locus YDR159W, strain sac3, active compounds read low 0.937 | locus YDR162C, strain NBP2, active compounds read low 1.01 | locus YDR195W, strain ref2 0.948 | locus YDR297W, strain sur2, active compounds read low 0.963 | locus YDR318W, strain mcm21, active compounds read low 1.03 | locus YDR334W, strain swr1, active compounds read low 0.973 | locus YDR335W, strain msn5, active compounds read low 0.968 | locus YDR388W, active compounds read low 1.01 | locus YDR392W, strain spt3, active compounds read low 0.929 | locus YDR502C, strain sam2, active compounds read low 0.999 | locus YEL003W, strain gim4, active compounds read low 0.965 | locus YEL037C, strain rad23, active compounds read low 0.98 | locus YEL061C, strain CIN8 (second series), active compounds read low 0.973 | locus YEL061C, strain CIN8, active compounds read low 1 | locus YER015W, strain faa2, active compounds read low 0.989 | locus YER016W, strain bim1, active compounds read low 0.938 | locus YER110C, active compounds read low 1.01 | locus YER111C, strain swi4, active compounds read low 0.976 | locus YER155C, strain BEM2 (second series), active compounds read low 1.01 | locus YER155C, strain BEM2, active compounds read low 1.01 | locus YER167W, strain BCK2, active compounds read low 0.996 | locus YFR010W, strain ubp6, active compounds read low 0.97 | locus YGL078C, strain dbp3, active compounds read low 0.991 | locus YGL086W, strain mad1, active compounds read low 1 | locus YGL167C, strain pmr1, active compounds read low 0.968 | locus YGL173C, strain kem1, active compounds read low 0.968 | locus YGL227W, strain vid30, active compounds read low 0.986 | locus YGL240W, strain doc1, active compounds read low 0.988 | locus YGL248W, strain PDE1, active compounds read low 1.01 | locus YGL253W, strain hxk2, active compounds read low 0.949 | locus YGR078C, strain PAC10, active compounds read low 1.02 | locus YGR135W, strain pre9, active compounds read low 1 | locus YGR229C, strain SMI1, active compounds read low 1.01 | locus YGR252W, strain gcn5, active compounds read low 0.978 | locus YHR013C, strain ard1, active compounds read low 0.914 | locus YHR027C, strain rpn1, active compounds read low 0.965 | locus YHR030C, strain SLT2, active compounds read low 1.01 and 1.08 | locus YHR079C, strain IRE1 (second series), active compounds read low 1.01 | locus YHR079C, strain IRE1, active compounds read low 1.05 | locus YHR094C, strain hxt1, active compounds read low 1.01 | locus YHR129C, strain ARP1, active compounds read low 1.02 | locus YHR142W, strain chs7, active compounds read low 0.952 | locus YHR200W, strain rpn10, active compounds read low 1 | locus YIL066C, strain RNR3, active compounds read low 1.01 | locus YIL073C, strain SPO22, active compounds read low 1.04 | locus YIL125W, strain kgd1, active compounds read low 1 | locus YIR030C, strain dcg1, active compounds read low 1 | locus YJL092W, strain hpr5, active compounds read low 0.987 | locus YJL095W, strain BCK1 (second series), active compounds read low 0.978 | locus YJL095W, strain BCK1, active compounds read low 1.04 | locus YJL115W, strain asf1, active compounds read low 0.97 | locus YJL129C, strain trk1, active compounds read low 0.971 | locus YJL134W, strain LCB3, active compounds read low 1.01 | locus YJL154C, strain vps35, active compounds read low 0.972 | locus YJL164C, strain tpk1, active compounds read low 0.947 | locus YJL166W, strain qcr8, active compounds read low 0.976 | locus YJL168C, strain set2, active compounds read low 1.01 | locus YJL187C, strain SWE1 (second series), active compounds read low 1.03 | locus YJL187C, strain SWE1, active compounds read low 0.976 | locus YJR043C, strain POL32, active compounds read low 1.02 | locus YJR066W, strain TOR1, active compounds read low 0.996
